Results on 54 sequences are retold here after paper PMC10726135, “HNF4α isoforms regulate the circadian balance between carbohydrate and lipid metabolism in the liver”.

In all, about 18,000 sequences were measured (“log2 normalized intensity”: median about 0.36, highest 2% from about 7.3 on). The full list was thinned out, with the highest values kept by preference.

This assay concerns the target T1, HNF4alpha8 (COS-7 nuclear extract) (Homo sapiens, UniProt P41235-5 1-452).
T1 sequence: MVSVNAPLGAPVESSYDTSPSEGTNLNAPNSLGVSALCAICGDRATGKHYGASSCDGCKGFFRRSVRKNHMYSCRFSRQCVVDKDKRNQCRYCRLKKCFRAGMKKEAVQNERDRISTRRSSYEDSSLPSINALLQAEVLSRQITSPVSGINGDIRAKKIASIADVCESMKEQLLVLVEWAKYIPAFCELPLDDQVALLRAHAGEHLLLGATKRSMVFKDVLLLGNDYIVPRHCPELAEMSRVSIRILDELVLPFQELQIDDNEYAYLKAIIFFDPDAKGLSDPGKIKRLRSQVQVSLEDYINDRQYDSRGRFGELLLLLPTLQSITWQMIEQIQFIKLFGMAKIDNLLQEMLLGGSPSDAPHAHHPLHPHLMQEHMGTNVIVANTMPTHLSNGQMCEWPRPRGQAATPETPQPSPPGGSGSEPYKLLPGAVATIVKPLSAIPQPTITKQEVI
As to the kind of experiment: protein-binding microarray; COS-7 nuclear extract on double-stranded Agilent 4x180k PBM; binding buffer, salt, pH and temperature not given in the material; high values mean tight binding. The settings on record: chain copies: 2; label: 3' end of strand 1 on the slide; dsDNA, one strand shown. The method, boiled down:
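Binding signal is the background-corrected, normalized gProcessedSignal calculated by Agilent software. It was measured by applying nuclear extracts of COS-7 cells transiently transfected with a human HNF4α isoform expression vector to a custom Agilent SurePrint G3 4x180k array of ~44,000 double-stranded ~60-nt test sequences in quadruplicate, then imaging bound HNF4α on an Agilent G2565CA scanner at 2-µm resolution.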
On to “CACCTCTGCTTATCTCAACTGATTTACCTCGCCTAGGGAGATTAGAGTATCGGTCGA”, for which the binding signal is 0.918 log2 normalized intensity.

For “CTGACCTCAAGTGACCTTTGACCTCTGGCCGCCTAGGGAGATTAGAGTATCGGTCGA”, the binding signal came to 11.2 log2 normalized intensity.

Take “GAGGAGACCTTTGGATATCATATCATCTTCGCCTAGGGAGATTAGAGTATCGGTCGA”: the binding signal was 2.39 log2 normalized intensity.

In the case of “CACCCAGAACTTTGACCGTTTGATTATTTGGCCTAGGGAGATTAGAGTATCGGTCGA”, the binding signal came out at 2.96 log2 normalized intensity.

On to “CCCCCACTGCCTGACCCCAAGTAATAGCCGGCCTAGGGAGATTAGAGTATCGGTCGA”, for which the binding signal is 5.69 log2 normalized intensity.

Consider “ATTAGCTTCTGTTCAGGAGTTGTCTGTCCAGCCTAGGGAGATTAGAGTATCGGTCGA”, for which the binding signal was found to be 1.39 log2 normalized intensity.

On to “TGGACTTTGGAATTAAGGAGATTTGGCTTTGCCTAGGGAGATTAGAGTATCGGTCGA”, for which the binding signal is 5.99 log2 normalized intensity.

For “ACCAAAACCAAGATAGTGACGGAGGTGACCGCCTAGGGAGATTAGAGTATCGGTCGA”, the binding signal stood at 1.88 log2 normalized intensity.

With “AATCGACCTTTAGCACCGTAAGAGAGTATTGCCTAGGGAGATTAGAGTATCGGTCGA”, the binding signal amounted to 4.63 log2 normalized intensity.

“ACACAAACTATGACCTTTGAAACTTACATTGCCTAGGGAGATTAGAGTATCGGTCGA”: the binding signal worked out at 6.68 log2 normalized intensity.

In the case of “ATGACCTTTGACTGAGATGGGAGCAGTGCTGCCTAGGGAGATTAGAGTATCGGTCGA”, the binding signal came to 3.52 log2 normalized intensity.

Take “AGATCTGGATATGCCTGGGGTTCCAGTTACGCCTAGGGAGATTAGAGTATCGGTCGA”: the binding signal came to 0.546 log2 normalized intensity.

On to “AGAGAGTTCTATGGGATGACCTTTGAGCAAGCCTAGGGAGATTAGAGTATCGGTCGA”, for which the binding signal is 7.89 log2 normalized intensity.

Turning to “TTTAGGCAGTTTTTGATCAAGGAGGACTTTGCCTAGGGAGATTAGAGTATCGGTCGA”, the binding signal came out at 4.55 log2 normalized intensity.

As to “AGCAGCATAAAGGACTTTCAACCCTGTGATGCCTAGGGAGATTAGAGTATCGGTCGA”, the binding signal was found to be 3.89 log2 normalized intensity.

Regarding “AAAGCCACCCCTTTCTCCTCTCTTTCCATAGCCTAGGGAGATTAGAGTATCGGTCGA”, the binding signal came out at 0.633 log2 normalized intensity.

Regarding “GGGGTCAAAGTCCCCTGAGCTTGAGTCCATGCCTAGGGAGATTAGAGTATCGGTCGA”, the binding signal is 6 log2 normalized intensity.

Consider “GGCGTGGACTTCGCTCCGCCGCTAGGTGGCGCCTAGGGAGATTAGAGTATCGGTCGA”, for which the binding signal worked out at 3.13 log2 normalized intensity.

As for “CAAGCTTGATCCAGGATCCTTCTTGACCAGGCCTAGGGAGATTAGAGTATCGGTCGA”, the binding signal was determined as 1.18 log2 normalized intensity.

In the case of “TATTTGCTCACCAGTGACCAATAATGTAATGCCTAGGGAGATTAGAGTATCGGTCGA”, the binding signal was 0.199 log2 normalized intensity.

With “CAACAGGTGTTAAAATAACGACCTTTGGGCGCCTAGGGAGATTAGAGTATCGGTCGA”, the binding signal stood at 6.57 log2 normalized intensity.

On to “ATAAATAAAGCCCTGGGGTAATAAAAGTGTGCCTAGGGAGATTAGAGTATCGGTCGA”, for which the binding signal is -0.134 log2 normalized intensity.

Regarding “ATGACCCAAACTTCACAAAAATGAGTGCAAGCCTAGGGAGATTAGAGTATCGGTCGA”, the binding signal was -0.806 log2 normalized intensity.

With “ATGGTGACCATGTGATGTGAAGAGTGTGGAGCCTAGGGAGATTAGAGTATCGGTCGA”, the binding signal worked out at 1.31 log2 normalized intensity.

With “TGATCCAGGGCAAAGGTCATAATTTGATCCGCCTAGGGAGATTAGAGTATCGGTCGA”, the binding signal came to 6.94 log2 normalized intensity.

As for “ACCTTTGACCTGGTACTATGACCTTTCACCGCCTAGGGAGATTAGAGTATCGGTCGA”, the binding signal is 7.83 log2 normalized intensity.

For “CACAAATTGGAGAGCATCTTGGACTTGGGAGCCTAGGGAGATTAGAGTATCGGTCGA”, the binding signal worked out at 3.16 log2 normalized intensity.

As for “GAAACCCTAAACCTGCAAACCTTTGACCTTGCCTAGGGAGATTAGAGTATCGGTCGA”, the binding signal is 5.96 log2 normalized intensity.

Consider “TTTCTCTTTTGACCTTTGGACTTTCACATTGCCTAGGGAGATTAGAGTATCGGTCGA”, for which the binding signal was 11 log2 normalized intensity.

As to “TTATATCAGAGGAATGTCTGACCAACCTGTGCCTAGGGAGATTAGAGTATCGGTCGA”, the binding signal amounted to 0.807 log2 normalized intensity.

As for “TTGCCCTTTGCCCAACCCTCTCCCACTCCCGCCTAGGGAGATTAGAGTATCGGTCGA”, the binding signal is 4.93 log2 normalized intensity.

For the sequence “ACCTCTCTGATGCCATGATAAGCAGTGTGGGCCTAGGGAGATTAGAGTATCGGTCGA”, the binding signal is 0.716 log2 normalized intensity.

Regarding “CTATGACCTTTCACCTTTTAGCTTGGCATGGCCTAGGGAGATTAGAGTATCGGTCGA”, the binding signal is 5.08 log2 normalized intensity.

On to “CTCAAAGTCTAACCCAACTAAGAACACAGTGCCTAGGGAGATTAGAGTATCGGTCGA”, for which the binding signal was found to be 1.24 log2 normalized intensity.

As for “AAAGTCCAACACAGAAGCCTTTTGTTCTTTGCCTAGGGAGATTAGAGTATCGGTCGA”, the binding signal came out at 2.15 log2 normalized intensity.

For the sequence “ATTTTTCCCTTTGATATTTATCAAGATGAAGCCTAGGGAGATTAGAGTATCGGTCGA”, the binding signal was found to be 0.842 log2 normalized intensity.

Turning to “TAGGGCCTTGCTATGGAGTGGACTTTGGCTGCCTAGGGAGATTAGAGTATCGGTCGA”, the binding signal was found to be 7.22 log2 normalized intensity.

“TCAATGGCCCCAGTGCACGTGCATGAGGCCGCCTAGGGAGATTAGAGTATCGGTCGA”: the binding signal turned out to be -0.475 log2 normalized intensity.

On to “GTGCTATCTCAGCTCACTGTAACCTTTGCCGCCTAGGGAGATTAGAGTATCGGTCGA”, for which the binding signal amounted to 4.68 log2 normalized intensity.

For the sequence “CCACTCTTTTTTAGACTTTGACCTCCATATGCCTAGGGAGATTAGAGTATCGGTCGA”, the binding signal amounted to 8.93 log2 normalized intensity.

For “TCCAACCTGTTCTTTTGAGCTGTGGTTAAGGCCTAGGGAGATTAGAGTATCGGTCGA”, the binding signal came to 1.73 log2 normalized intensity.

Turning to “CCACTTTGAATCAGGAGAGCATCTGAGTGTGCCTAGGGAGATTAGAGTATCGGTCGA”, the binding signal is 0.742 log2 normalized intensity.

Regarding “GGAGACCTGAAACTAGACCAAGAAGACTTTGCCTAGGGAGATTAGAGTATCGGTCGA”, the binding signal was determined as -0.267 log2 normalized intensity.

As for “CACATGCTATTATTTTCCATCAGTGGACTTGCCTAGGGAGATTAGAGTATCGGTCGA”, the binding signal stood at 3.95 log2 normalized intensity.

As for “TTAGCTATTTGACCTTCGGCCTCAATTATAGCCTAGGGAGATTAGAGTATCGGTCGA”, the binding signal was found to be 7.29 log2 normalized intensity.

With “GAAACTTATTGTGAACTGGAGCAAAGGTCAGCCTAGGGAGATTAGAGTATCGGTCGA”, the binding signal turned out to be 5.97 log2 normalized intensity.

As for “AGATGACCTTTGCCCTTGACTTTTTGTGGGGCCTAGGGAGATTAGAGTATCGGTCGA”, the binding signal is 7.72 log2 normalized intensity.

Turning to “GGGCAAATCTGAGGTCAAAGCTGTCAGAGAGCCTAGGGAGATTAGAGTATCGGTCGA”, the binding signal came to -0.316 log2 normalized intensity.

In the case of “AGAGGAAGATCTTTTTGATGACTTTGTAGGGCCTAGGGAGATTAGAGTATCGGTCGA”, the binding signal stood at 0.915 log2 normalized intensity.

With “ATCTGTATCAGCCTGTGACAAAGTCCATCTGCCTAGGGAGATTAGAGTATCGGTCGA”, the binding signal turned out to be 5.65 log2 normalized intensity.

Consider “AACTTTGTTTGAGTTCCAAAGTCCATGTTCGCCTAGGGAGATTAGAGTATCGGTCGA”, for which the binding signal is 7.61 log2 normalized intensity.

Consider “GGCAGTCGTGATAGTGACCACCTGGTGGACGCCTAGGGAGATTAGAGTATCGGTCGA”, for which the binding signal was found to be 1.42 log2 normalized intensity.

Turning to “TCTTTCAGTGTTGACCTTTGAACATTTCTTGCCTAGGGAGATTAGAGTATCGGTCGA”, the binding signal came out at 8.97 log2 normalized intensity.

In the case of “AACACCAGCAACCGCCTACCTTTGGACTTCGCCTAGGGAGATTAGAGTATCGGTCGA”, the binding signal was found to be 6.25 log2 normalized intensity.
